# Source: PubChem
# The list is not random: actives were taken first. Their share in the collection is about 3.6%.
# Rango release inh: prevents RanGTP from dissociating the Rango-importin beta complex; Biochemical FRET Rango-importin beta, RanGTP-induced dissociation; Potency, µM (top dose mostly 46.1 µM), inactives show top-dose activity change, negative = inhibition; O95149+P62826; 340,000 tested, 0.071% active; AID 540253; calls by dose curve; note: potency is the fitted concentration of half-maximal effect; % of control where 0% means no effect; nearly all actives have a fitted effect of over 45% in size
#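 Rango (0.1 uM)–importin beta (0.25 uM) complex; RanGTP-RCC1 trigger; 45 min RT; CFP/YFP FRET read.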
# PLK1 PBD block: PLK1 (human) polo-box domain binding inhibition | P53350 | Potency, µM, without a hit: max response, negative = inhibition, hits mostly inhibitors | Plk1 PBD binding of FITC phosphopeptide, fluorescence polarization | 360,000 tested, 2.8% active; note: potency is the fitted concentration of half-maximal effect; series mostly up to about 57 µM; % is set by controls: 0 for no effect and ±100 for the full control effect; nearly all actives have a fitted effect of over 65% in size
# Rango-impB inh: inhibitors of Rango-importin beta complex formation | 340,000 tested, 0.031% active | AID 540263 | Q14974 | Potency, µM (top dose mostly 92.2 µM), without a hit: at the top dose inhibition of complex formation | Rango CFP/YFP FRET sensor + importin beta, 45 min; calls by dose curve;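 note: potency is the fitted concentration of half-maximal effect; 0% = DMSO wells and 100% = buffer wells lacking importin beta; nearly all actives have a fitted effect of over 15% in size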
#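 Inhibition scored from the CFP 486 nm/YFP 530 nm FRET ratio 45 min after adding 0.125 microM importin beta to 50 nM Rango biosensor preincubated 5 min with compound (room temperature, PBS with DTT, Tween-20, BSA). No-importin wells as positive control.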
# VDR inhibitor: inhibitors of human vitamin D receptor | P11473 | VDR-SRC2-3 peptide fluorescence polarization, 2 h | Potency, µM, for inactives: max response, negative = inhibition, most hits filed as inhibitors | 400,000 tested, 0.93% active; note: potency is the fitted concentration of half-maximal effect; % is set by controls: 0 for no effect and ±100 for the full control effect
#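 Measured by FP: displacement of SRC2-3 coactivator peptide from VDR by library compounds, following a two-hour ambient incubation.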
# PI5P4K alpha inh: blocks human PI5P4K alpha kinase activity; PI5P4Kalpha enzyme, ADP-Glo luminescence, 60 min; active compounds read low; max response, %; 330,000 tested, 1.2% active; AID 652105; active = max response of -50% or lower; inconclusive = between -30% and -50%; inactive = -30% or higher; note: value at the top dose of about 77 µM; % is set by controls: 0 for no effect and ±100 for the full control effect
# Target sequence (P48426 whole entry, looked up): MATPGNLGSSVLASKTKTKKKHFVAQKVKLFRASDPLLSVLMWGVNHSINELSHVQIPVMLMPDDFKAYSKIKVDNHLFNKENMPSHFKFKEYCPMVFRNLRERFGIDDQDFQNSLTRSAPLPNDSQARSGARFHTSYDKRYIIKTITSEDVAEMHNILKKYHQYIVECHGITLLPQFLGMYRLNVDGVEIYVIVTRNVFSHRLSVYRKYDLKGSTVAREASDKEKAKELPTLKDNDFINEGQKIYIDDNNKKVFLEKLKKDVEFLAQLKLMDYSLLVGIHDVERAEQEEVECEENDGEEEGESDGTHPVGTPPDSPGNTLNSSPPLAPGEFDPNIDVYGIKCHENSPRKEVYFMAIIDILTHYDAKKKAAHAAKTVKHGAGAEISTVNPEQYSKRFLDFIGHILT
#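 ADP-Glo luminescence end-point after a 60 min room-temperature kinase reaction. PI5P4Kalpha and substrate in HEPES pH 7.4 buffer with EGTA, 0.1% CHAPS and 5% DMSO; ATP at 5 microM final.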
# GCN5L2 inh: blocks human GCN5L2 histone acetyltransferase | Q92830 | GCN5L2 HAT assay, ThioGlo1 CoA-SH fluorescence | Potency, µM (titrated, usually from 58.9 µM), for the others: at the highest dose activity change, negative = inhibition, most hits filed as inhibitors | 390,000 tested, 0.21% active; note: potency is the fitted concentration of half-maximal effect; % is set by controls: 0 for no effect and ±100 for the full control effect
#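 Titration-based screen in which CoA formation is detected via maleimide probe ThioGlo1 (50uM) turning fluorescent on thiol reaction; substrates H3(1-25) 75uM and acetyl-CoA 70uM, GCN5L2 20nM, 20 min incubation at room temperature.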
# * hit, by the source's call; ? = inconclusive; . = no result given; ! = not confirmed by another sample; [ ] = another dose, or the depositor's remark. Unless noted, calls come from the whole dose curve; as a rule, active = well fitted curve in the direction sought with a large enough effect; inconclusive = small, poorly fitted or top-dose-only effect, or another doubt; inactive = no such curve, though single readings can be large; an effect the other way counts as inactive or inconclusive.
SMILES,Rango release inh,PLK1 PBD block,Rango-impB inh,VDR inhibitor,PI5P4K alpha inh,GCN5L2 inh
O[C@@H]1CO[C@H]2[C@@H]1OC[C@@H]2O,.,.,.,9.6%,.,-6.1%
CCOC(=O)c1c(/N=C/c2cccc([N+](=O)[O-])c2O)sc2c1CCC2,3.6%,26.7µM*,-1.3%,-31.6%,-14.1,-3.0%
Cc1c(Cl)cccc1NS(=O)(=O)c1ccc(-c2cnc(C3CC3)o2)cc1,.,.,.,5.9%,.,4.0%
Fc1ccc(NC(=S)NCc2ccccc2)cc1,-2.2%,-10.7%,0.3%,-3.4%,3.1,-7.2%
CC(=O)Nc1cccc2cc(S(=O)(=O)O)ccc12,.,-9.3%,.,.,-13.4,.
COc1ccccc1N1CCN(c2nc3ccc(C(=O)c4ccccc4)cc3n3c(C)nnc23)CC1,.,.,.,2.2%,.,-3.5%
S=C(c1ccc(-c2ccc(Br)cc2)o1)N1CCOCC1,-6.2%,?,2.3%,?,-1.0,-2.8%
O=C(c1ccc([N+](=O)[O-])cc1)N(Cc1ccccc1)c1ccccn1,14.5%,-1.4%,-0.5%,-2.5%,0.1,-2.3%
Cc1ccccc1-c1cc(C(=O)Nc2sc(C)c(C)c2C(N)=O)c2ccccc2n1,-1.5%,26.7µM*,0.5%,-1.2%,?,-11.9%
CCOc1ccccc1NC(=O)COC(=O)CN(C)S(=O)(=O)c1ccc(C)cc1,-10.2%,26.7µM*,?,?,2.6,-10.8%
CC(NCC(O)COCCC12CC3CC(CC(C3)C1)C2)c1ccccc1 (stereo unspecified),8.3%,29.9µM*,0.6%,-6.7%,1.8,-12.1%
Nc1ccc(N2CCOCC2)c(Cl)c1,-8.3%,23.8µM*,-1.2%,6.3%,7.1,2.3%
COc1ccc(/C=N/OCC(=O)Nc2nc3ccccc3s2)cc1OC,-3.2%,16.8µM*,-2.7%,?,-13.0,0.7%
COc1ccccc1C=C1SC(=S)NC1=O,9.4%,26.7µM*,2.6%,-27.6%,-71.7*,.
Cc1ccc(OCC(=O)N/N=C2/SCC(=O)N2Cc2ccccc2)cc1,0.3%,0.0%,1.4%,0.3%,-3.5,1.7%
COCC(=O)Nc1cc([N+](=O)[O-])ccc1C,11.5%,11.9µM*,-0.4%,-3.6%,-16.5,-8.3%
O=C1C=CC2=C3c4cc(O)c(O)cc4C[C@]3(O)COC2=C1,.,.,.,11.2µM*,.,-5.4%
Cc1cccc(CNS(=O)(=O)c2ccc(-c3ccc(=O)[nH]n3)s2)c1,-0.8%,23.8µM*,-0.1%,-29.5%,1.4,-13.5%
CC(=O)OCCn1c(=O)c2cc3c(=O)n(CCOC(C)=O)c(=O)c3cc2c1=O,3.6%,11.9µM*,-0.4%,3.6%,-16.6,2.2%
Cc1ccc(CNC(=O)CCCC(=O)Nc2cc(C)on2)cc1,-11.6%,15µM*,-0.4%,?,-28.5,-2.8%
COc1ccc(/C=C\c2onc(C)c2S(=O)(=O)N2CCC(C(=O)Nc3cccc(OC)c3)CC2)cc1,.,.,.,8.4%,.,-5.8%
CCCCCCCCCCN1CCOCCOCCN(CCCCCCCCCC)CCOCCOCC1,.,.,.,3.9%,.,5.5%
Cc1nn(C)c(C)c1S(=O)(=O)N1CCCC(C(=O)NCCc2ccc(Cl)cc2)C1 (stereo unspecified),-4.1%,0.6%,-2.1%,-6.8%,-0.9,-3.3%
CCN(CCCCO)c1nc(C)nc2c1c(C)c(C)n2-c1c(C)cc(C)cc1C,.,.,.,?,.,-9.1%
CC(Sc1nc(C(C)(C)C)cc(-c2ccccc2)c1C#N)C(=O)Nc1ccccc1 (stereo unspecified),-8.7%,11.9µM*,-0.8%,?,-14.0,-9.9%
SMILES,Rango release inh,PLK1 PBD block,Rango-impB inh,VDR inhibitor,PI5P4K alpha inh,GCN5L2 inh
CCN1CCN(C(=S)NCCOC)CC1,?,29.9µM*,-1.9%,-17.7%,-18.3,0.8%
COc1cc(C(=S)N2CCN(c3cccc(Cl)c3)CC2)ccc1O,-0.3%,4.74µM*,-1.3%,39.8µM*,?,-10.9%
CCOC(=O)c1ccc2cccc(C)n2c1=O,11.6µM*[inhibitor],-15.5%,?,-11.1%,1.9,-5.2%
O=C(NC1CCCCC1)n1c(=O)oc2ccccc21,-10.4%,?,-1.2%,6.0%,.,1.7%
CCN1CCN(c2cc3c(cc2F)c(=O)c(S(=O)(=O)c2cc(C)cc(C)c2)cn3CC)CC1,.,.,.,15.9%,.,-3.2%
COc1ccc2c(=O)c(C)c(-c3ccccc3)oc2c1CN(C)C,.,.,.,2.9%,.,2.7%
O=C1CCCC(=O)N1c1ccc(O)cc1,-8.8%,?,7.5%,-7.1%,6.4,19.8%
CCC1=Nc2cc(C(=O)NCCCOC(C)C)ccc2Sc2ccccc21,-19.0%,-6.5%,4.8%,-7.0%,.,-4.6%
COc1ccc(Cl)cc1NC(=S)NNC(=O)C1(C)CC1(Cl)Cl (stereo unspecified),0.7%,?,0.2%,11.6%,-51.7*,-0.4%
COc1ccc(-c2nc3ccccc3n3c(-c4ccccc4)c4c(=O)n(C)c(=O)n(C)c4c23)cc1OC,.,.,.,-23.8%,.,-8.9%
COc1ccccc1-n1c(=O)n(C)c2c(C(N)=O)nc(-c3cc(OC)c(OC)c(OC)c3)nc21,.,.,.,0.5%,.,-10.0%
Cc1[nH]n(-c2ccccc2)c(=O)c1C(C[N+](=O)[O-])c1ccc(Br)cc1 (stereo unspecified),-0.5%,26.7µM*,0.8%,?,-13.5,3.3%
CCOC(=O)c1ccc(NC(=O)CCc2c(C)n(CC)c3cc(-c4ccccc4OC)nn3c2=O)cc1,.,.,.,-12.8%,.,-7.5%
O=C(C1=C(O)C(=O)N(c2nc3ccc(Cl)cc3s2)C1c1ccco1)c1ccco1 (stereo unspecified),16.4µM*,21.2µM*,?,?,-74.0*,?
O=C(Cc1ccc(F)cc1)NCc1ccc2c(c1)CCN2C(=O)c1ccc(F)cc1,.,.,.,6.4%,.,-4.7%
O=C(CSc1nnc(CNc2ccc(F)cc2)o1)N1CCCc2ccccc21,-20.0%,26.7µM*,-0.4%,?,?,-3.6%
COc1ccccc1NC(=O)c1c(-c2ccc(C)cc2)nnc2ccccc12,.,.,.,2.0%,.,-20.5%
Cc1sc(NC(=O)/C=C/C(=O)O)c(C(N)=O)c1-c1ccc(C(C)(C)C)cc1,2.6%,26.7µM*,1.0%,79.4µM*,?,-10.2%
CC(=O)N[C@@H](CSC/C=C(\C)CC/C=C(\C)CC/C=C(\C)CCC=C(C)C)C(=O)O,.,.,.,35.5µM*!,.,?
